Experimental data reported in the supplement of paper PMC3545927.
The list shows a part of the results. No count for the full screen is at hand.

Target: furin, P09958
Assay: furin cleavage Z-score vs untreated control; higher = more cleavage, active = 3.5 or more, inactive = 1 or less, 8 variable residues between constant flanks
How it was run: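 Cleavage by purified furin was measured on 8-mer peptides fused to a cDNA oligonucleotide and held on magnetic beads by their N-terminus. Reactions (0.01 ml, 1:10 enzyme:substrate) ran 7.5, 15 or 30 min in 50 mM HEPES pH 7.5 with CaCl2 and NaCl. Released DNA was adapter-tagged by PCR and sequenced, with read counts giving abundance. Log counts versus furin-free reactions were lowess-adjusted and scaled by median absolute deviation to give the cleavage Z-score.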

Sequence of furin, P09958 (P09958 whole entry): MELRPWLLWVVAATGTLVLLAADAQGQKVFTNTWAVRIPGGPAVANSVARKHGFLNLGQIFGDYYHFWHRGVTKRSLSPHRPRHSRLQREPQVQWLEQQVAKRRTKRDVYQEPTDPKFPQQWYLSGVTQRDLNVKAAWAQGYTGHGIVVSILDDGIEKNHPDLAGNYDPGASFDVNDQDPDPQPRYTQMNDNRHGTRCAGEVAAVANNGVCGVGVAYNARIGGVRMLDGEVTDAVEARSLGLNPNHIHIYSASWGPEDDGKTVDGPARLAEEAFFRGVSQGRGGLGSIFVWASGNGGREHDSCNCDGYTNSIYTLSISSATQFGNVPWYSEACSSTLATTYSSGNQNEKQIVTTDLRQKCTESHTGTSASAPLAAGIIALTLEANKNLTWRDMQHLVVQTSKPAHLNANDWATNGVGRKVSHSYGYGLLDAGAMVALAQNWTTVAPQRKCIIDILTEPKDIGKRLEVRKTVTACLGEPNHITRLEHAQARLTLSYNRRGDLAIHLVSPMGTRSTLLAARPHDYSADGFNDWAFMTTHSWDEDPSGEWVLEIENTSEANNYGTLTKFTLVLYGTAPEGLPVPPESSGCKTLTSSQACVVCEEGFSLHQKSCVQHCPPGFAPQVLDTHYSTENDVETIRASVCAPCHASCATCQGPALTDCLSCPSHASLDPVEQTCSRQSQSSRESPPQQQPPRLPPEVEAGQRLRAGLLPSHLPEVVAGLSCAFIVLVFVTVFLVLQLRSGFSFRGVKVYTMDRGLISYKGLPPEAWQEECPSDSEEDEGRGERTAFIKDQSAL

Row | Sequence | furin cleavage Z-score (7.5 min) | furin cleavage Z-score (15 min) | furin cleavage Z-score (30 min)
1 | CAVAKAVDFIAGNASASA [HC755] | -0.603 (inactive) | -0.471 (inactive) | -1.43 (inactive)
2 | CARRVRSVILAGNASASA [FS-2301] | -0.109 (inactive) | -0.0349 (inactive) | 1.3
3 | CARASRDVAQAGNASASA [FS-1686] | 3.28 | 3.03 | 3.8 (active)
4 | CALRKRLTPLAGNASASA [FS-1883] | -1.32 (inactive) | -0.87 (inactive) | 0.456 (inactive)
5 | CARALRNVWQAGNASASA [FS-1682] | -1.32 (inactive) | 1.58 | 0.167 (inactive)
6 | CARQPRLVGAAGNASASA [FS-2171] | -0.691 (inactive) | -0.656 (inactive) | -0.39 (inactive)
7 | CARASRDSSEAGNASASA [FS-2892] | -0.582 (inactive) | 0.0813 (inactive) | -0.0253 (inactive)
8 | CARRVRSRTHAGNASASA [FS-3071] | 0.143 (inactive) | 0.522 (inactive) | 1.9
9 | CALRKRLLRDAGNASASA [FS-686] | 9.49 (active) | 11.5 (active) | 8.89 (active)
10 | CARMKRKVGAAGNASASA [FS-1752] | 2.2 | 4.54 (active) | 4.95 (active)
11 | CARRVRSAEEAGNASASA [FS-2376] | 7.77 (active) | 9.29 (active) | 6.7 (active)
12 | CAKCTTPCSGAGNASASA [HC1954] | -0.367 (inactive) | 0.0622 (inactive) | 0.776 (inactive)
13 | CAEVVTSTWKAGNASASA [HC2254] | -0.33 (inactive) | -0.194 (inactive) | 1.09
14 | CAGVCCSMSYAGNASASA [HC1996] | -0.333 (inactive) | -0.0583 (inactive) | 0.735 (inactive)
15 | CARRMRRAGQAGNASASA [FS-2178] | 3.82 (active) | 5.28 (active) | 6.43 (active)
16 | CAQMYTNVDQAGNASASA [HC710] | 0.349 (inactive) | -0.937 (inactive) | 0.488 (inactive)
17 | CARRKRAKVEAGNASASA [FS-3051] | 2.74 | 5.28 (active) | 7.03 (active)
18 | CALRKRSVDQAGNASASA [FS-1884] | 6.21 (active) | 7.15 (active) | 6.93 (active)
19 | CARRKRAVNPAGNASASA [FS-2294] | 5.19 (active) | 3.83 (active) | 4.64 (active)
20 | CANWTRGERCAGNASASA [HC483] | 0.47 (inactive) | 1.14 | 0.279 (inactive)
21 | CAFVVTSTWVAGNASASA [HC2147] | 0.62 (inactive) | 0.171 (inactive) | -0.5 (inactive)
22 | CAGENLYFQGAGNASASA [TV2] | -1.7 (inactive) | -0.261 (inactive) | -0.768 (inactive)

Row | Sequence | furin cleavage Z-score (7.5 min) | furin cleavage Z-score (15 min) | furin cleavage Z-score (30 min)
23 | CAVVCCHMSYAGNASASA [HC109] | 1.01 | -0.749 (inactive) | 0.554 (inactive)
24 | CAGAYMSKAHAGNASASA [HC793] | -0.996 (inactive) | -1.61 (inactive) | -0.903 (inactive)
25 | CASTPCSHHLAGNASASA [HC2535] | 0.275 (inactive) | 0.419 (inactive) | -0.167 (inactive)
26 | CARRKRYRNFAGNASASA [FS-1836] | 1.23 | 0.582 (inactive) | 2.95
27 | CARRKKARGPAGNASASA [FS-2776] | 0.453 (inactive) | -0.0472 (inactive) | -0.48 (inactive)
28 | CAREDRFFCPAGNASASA [FS-2001] | -0.0818 (inactive) | 0.295 (inactive) | -0.529 (inactive)
29 | CARMKRFRVDAGNASASA [FS-2719] | -0.757 (inactive) | 0.996 (inactive) | 1.75
30 | CARMKRSRCPAGNASASA [FS-2721] | 5.18 (active) | 7.21 (active) | 5.91 (active)
31 | CARRKRSVAQAGNASASA [FS-1919] | 4.44 (active) | 4.31 (active) | 4.11 (active)
32 | CARRKRSRKPAGNASASA [FS-1835] | 6.72 (active) | 6.37 (active) | 6.82 (active)
33 | CARRKRKEKQAGNASASA [FS-3231] | -1.72 (inactive) | -1.54 (inactive) | 0.219 (inactive)
34 | CATPCTCGSSAGNASASA [HC721] | -1.49 (inactive) | -2.13 (inactive) | -1.32 (inactive)
35 | CAEECSQHLPAGNASASA [HC1015] | 0.447 (inactive) | 0.0813 (inactive) | -0.935 (inactive)
36 | CAPRARKNRSAGNASASA [FS-949] | 12.3 (active) | 12.6 (active) | 8.81 (active)
37 | CAPRARSRRSAGNASASA [FS-1053] | 9.77 (active) | 10.8 (active) | 8.95 (active)
38 | CALRAYMNTPAGNASASA [HC930] | 0.0194 (inactive) | -1.18 (inactive) | 0.0807 (inactive)
39 | CAEEIRVNRSAGNASASA [FS-229] | 2.33 | 0.724 (inactive) | 1.69
40 | CATTTRKNRSAGNASASA [FS-1498] | 8.64 (active) | 11 (active) | 7.73 (active)
41 | CALRARKNRSAGNASASA [FS-942] | 8.1 (active) | 8.12 (active) | 6.93 (active)
42 | CATTTCSGSWAGNASASA [HC1878] | -0.962 (inactive) | 0.367 (inactive) | -0.313 (inactive)
43 | CAPRAAERRSAGNASASA [FS-74] | -1.2 (inactive) | -1.99 (inactive) | -1.56 (inactive)
